Reference: PubChem BioAssay AID651814 (National Center for Advancing Translational Sciences (NCATS), 2012)
Hit rate of the full screen: of about 2,100 compounds, about 590 (28%) were called active. Not shown: some 42% with an inconclusive outcome. Some of the results follow. Values without a mark were called inactive. Calls follow the shape of the dose curve; as a rule, active = well fitted inhibition curve with a large enough effect; inconclusive = small, poorly fitted or top-dose-only effect; inactive = flat fitted curve, though single readings scatter.

Biological target: DNA dC->dU-editing enzyme APOBEC-3F (Homo sapiens) (UniProt Q8IUX4)
Sequence (Q8IUX4 whole entry, looked up): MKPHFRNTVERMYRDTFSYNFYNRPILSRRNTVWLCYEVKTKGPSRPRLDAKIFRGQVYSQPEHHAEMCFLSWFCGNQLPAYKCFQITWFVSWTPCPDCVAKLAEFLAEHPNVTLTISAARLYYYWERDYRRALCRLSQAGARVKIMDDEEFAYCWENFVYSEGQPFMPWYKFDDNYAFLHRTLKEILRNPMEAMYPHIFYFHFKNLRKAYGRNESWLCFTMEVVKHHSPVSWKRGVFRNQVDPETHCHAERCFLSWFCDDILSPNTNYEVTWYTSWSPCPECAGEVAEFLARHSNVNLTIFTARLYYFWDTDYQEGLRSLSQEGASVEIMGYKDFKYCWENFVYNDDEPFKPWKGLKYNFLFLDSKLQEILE
Assay: qHTS for inhibitors of Vif-A3F interactions: Cherry picks; also: nearly all actives have a fitted effect of over 70% in size;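 as to max response: % of control where 0% means no effect; active compounds raise eYFP fluorescence by blocking Vif-driven A3F loss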
Conditions: HeLa A3F-eYFP + Vif (tagged APOBEC3F with the HIV-1 protein that degrades it), eYFP fluorescence, 24 h
Method in brief: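 HeLa cells stably expressing A3F-eYFP plus Vif, cultured overnight, then exposed to compounds at several concentrations for 24 h at 37 deg C. Reduced Vif-driven degradation read as rising eYFP fluorescence (488 nm ex/500-530 nm em) by laser-scanning cytometry; MG132 as positive control.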
Potency is read from the fitted curve at half-maximal effect.

Structure (SMILES) | Potency | max response [%]
CSCC[C@H](NC(=O)[C@H](Cc1ccccc1)n1c(=O)[nH]c2ccccc2c1=O)C(=O)N1CCC[C@@H]1C(=O)O |  | 1.14
CCc1ccc(C(=O)NC(=S)Nc2ccc(N3CCOCC3)cc2)cc1 |  | -0.0784
O=S(=O)(Nc1nc2ccccc2nc1N1CCN(c2ccccn2)CC1)c1ccc(Cl)cc1 | 18.4 µM (active) | 
CN(C)CCCNc1cc(N2CCN(C3CCCCC3)CC2)c2noc3c2c1C(=O)c1ccccc1-3 | 9.2 µM (active) | 
Cc1ccc(O)c(Nc2c3ccccc3nc3ccccc23)c1 |  | -0.294
CCOc1ccc2nc(NC(=O)c3nc(SC(C)C)ncc3Cl)sc2c1 |  | -25.8
N#CCSc1ccccc1NC(=O)COC(=O)CCNC(=O)c1ccc([N+](=O)[O-])cc1 |  | -12
COc1cc(/C=C2\SC(=S)N(NC(=O)c3ccccc3OC)C2=O)ccc1O |  | -7.76
CCCCN1C(=O)c2cccc3cc(O)cc(c23)C1=O |  | -4.14
CCc1cc(/C=C/c2ccnc3ccccc23)ccc1N(C)C | 14.6 µM (active) | 
Cc1ccc2nc3c(cc(S(=O)(=O)c4ccccc4)c(=N)n3Cc3ccco3)c(=O)n2c1 |  | -15.4
Nc1c(C(=O)Nc2nccs2)sc2nc(-c3cccs3)cc(C(F)(F)F)c12 | 8.86 µM (active) | 
Cc1cc([N+](=O)[O-])ccc1-c1ccc(/C=N/NC(=O)c2ccc(Br)o2)o1 | 18.4 µM (active) | 
CN(C)c1ccc(Nc2nc3ccccc3n3nnnc23)cc1 |  | -2.05
Nc1ccc(/C=C/c2cc(Cl)nc3ccccc23)cc1 | 18.4 µM (active) | 
Cc1[nH]c2ccccc2c1/C=C/c1ccc2ccccc2n1 | 7.31 µM (active) | 
COc1ccc(-c2cnc3c(NC=O)cc(-c4ccoc4)cn23)cc1OC | 11.2 µM (active) | 
CCOC(=O)C1=C(Cc2ccc(Cl)cc2)C(=O)c2ccccc2C1=O | 16.4 µM (active) | 
CCOC(=O)N1CCC(Nc2nc3ccccc3nc2NS(=O)(=O)c2ccc(Cl)cc2)CC1 |  | -1.97
COc1ccc(NC(=O)c2cccc3ccccc23)cc1 |  | -30
CCN(CC)c1ccc(/C=C/c2cc(-c3ccccc3)c3ccccc3n2)cc1 | 5.59 µM (active) | 
CCCCN(CCC(=O)O)c1ccc(/C=C/c2ccnc3ccccc23)cc1 | 18.4 µM (active) | 
O=C(NCc1cccnc1)c1ccc([N+](=O)[O-])o1 |  | -20.4

Structure (SMILES) | Potency | max response [%]
N#C/C=C/N1CCN(C(=O)c2ccco2)CC1 |  | 0.169
COc1cccc(N2CC(O)=C(c3nc4ccccc4s3)C2=N)c1 | 5.59 µM (active) | 
O=C(COc1ccccc1)NC(=S)Nc1cccc2c(O)cccc12 |  | -15.7
CCN1/C(=C\C=C(C(C)=O)C(C)=O)Sc2ccccc21 | 18.4 µM (active) | 
Cc1sc(-c2cc3c([nH]c2=O)CC(c2ccccc2)CC3=O)nc1-c1ccc(Cl)cc1 (stereo unspecified) | 1.84 µM (active) | 
Fc1ccc(CNc2nc3ccc(Cl)cc3n3nnnc23)cc1 |  | -20.9
CCN(Cc1ccccc1)c1ccc(/C=C(\C#N)c2ccccn2)cc1 |  | -7.46
CC(=O)Nc1ccc(S(=O)(=O)Nc2nc3ccccc3nc2Nc2ccc(N)cc2)cc1 |  | -0.838
COc1ccc2oc(=Nc3ccccc3)c(-c3nc4ccccc4[nH]3)cc2c1 |  | -13
CCc1ccc(-c2cc(C(F)(F)F)n3nc(C(=O)Nc4cnn(Cc5ccc(C)cc5)c4)cc3n2)s1 | 14.6 µM (active) | 
CCOc1cc(Br)cc(/C=C2\SC(=Nc3ccccc3)NC2=O)c1O |  | -27.7
CCc1ccc2nc(SCC(=O)Nc3ccccc3N3CCOCC3)c(C#N)cc2c1 | 1.46 µM (active) | 
CCc1ccc2nc(N(CCCN(C)C)C(=O)c3ccc(S(=O)(=O)N(C)C4CCCCC4)cc3)sc2c1 |  | -4.66
Cc1ccc(S(=O)(=O)C(C#N)c2nc3ccccc3nc2N2CCCC2)cc1 (stereo unspecified) |  | -28.7
CCCCOc1nc2ccccc2nc1NS(=O)(=O)c1ccc(F)cc1 |  | 5.01
COCc1ccc(O)c2ncccc12 |  | 1.62
Cn1cccc1/C=C1\SC(=Nc2ccc(O)cc2)NC1=O | 12.5 µM (active) | 
C=CCSc1nnc(C)c(/C=C/Nc2ccc(Cl)cc2)n1 | 20.6 µM (active) | 
COc1ccc(S(=O)(=O)N2c3ccccc3OCC2CC(=O)O)cc1 (stereo unspecified) |  | -27.6
COC(=O)c1sc2nc(CSc3ccc(Br)cc3)[nH]c(=O)c2c1C |  | -22
CC(=O)Nc1ccc(S(=O)(=O)Nc2nc3ccccc3nc2Nc2ccc3ccccc3c2)cc1 |  | 0.168
CCCC1=[N+](CC(=O)c2ccc(Br)cc2)CCn2cccc21 |  | -4.77
Oc1sc(C=Nc2ccc(F)cc2)c2ccccc12 | 4.11 µM (active) | 

Structure (SMILES) | Potency | max response [%]
O=[N+]([O-])c1ccc(N/N=C/c2sc(N3CCOCC3)nc2-c2ccccc2)c(S(=O)(=O)Nc2ccccc2Cl)c1 | 9.2 µM (active) | 
Cc1nonc1NC(=O)CSc1nc2c(C)cccc2cc1C#N | 18.4 µM (active) | 
COc1ccccc1-c1noc(-c2ccc(NCc3ccco3)c([N+](=O)[O-])c2)n1 | 14.6 µM (active) | 
CCCOc1ccc2cc(C(=O)NCc3ccccc3)c(=O)oc2c1 |  | -1.07
CCCCN1C(=O)C2Cc3c([nH]c4ccccc34)CN2C1=S (stereo unspecified) | 15.8 µM (active) | 
CCCCCCc1cc2cc(-c3nnc(-c4ccccc4OC)o3)c(=O)oc2cc1O | 2.8 µM (active) | 
CCn1c(O)c(/C=N/NC(=O)c2ccncc2)c(=O)n(CC)c1=S |  | -6.26
CCOc1ccc(Cn2c3ccc(OC)cc3c3nc4ccccc4nc32)cc1 | 8.2 µM (active) | 
CCC(=Nc1ccccc1O)C1=C(O)CC(c2ccccc2)CC1=O (stereo unspecified) |  | -8
Cc1ccccc1C1CC(c2cccs2)=NN1S(C)(=O)=O (stereo unspecified) |  | -5.18
Cn1cccc1/C=C1\SC(=Nc2cccc(O)c2)NC1=O | 15.8 µM (active) | 
C=CCN1C(=O)/C(=C/c2ccc(O)c(OC)c2)S/C1=N/c1nccs1 |  | -0.164
COc1cc(/C=C(/C#N)c2nc3ccccc3[nH]2)ccc1OCC(=O)Nc1ccccc1C(C)C | 16.4 µM (active) | 
C(=C\c1ccco1)/C1=NN(c2ccccc2)C(c2ccco2)C1 (stereo unspecified) |  | -27.8
O=C(COc1ccccc1-c1ccccc1)NN=C1CCCC1 |  | -15.6
Cc1ccc(NC(=S)N/N=C2\CCCCC2C)cc1 (stereo unspecified) |  | 0.346
CC(=O)Oc1ccc(N2C(=O)c3cccc4c([N+](=O)[O-])ccc(c34)C2=O)cc1 |  | -15.1
O=C(O)c1ccccc1N/N=C/c1c(Sc2nnnn2-c2ccccc2)nc2ccccn2c1=O | 9.94 µM (active) | 
CN(C)c1ccc(/C=C/c2nc3ccccc3c(=O)[nH]2)cc1 |  | -19.3
CCc1ccc(NC(=O)/C(C#N)=C/c2cc3ccc(C)cc3nc2N2CCOCC2)cc1 | 14.6 µM (active) | 
CCCSc1nnc(N2C(=O)C(O)=C(C(=O)c3ccco3)C2c2ccccc2F)s1 (stereo unspecified) |  | -6.1
Cc1cc(/C=C2\SC(=S)N(Cc3ccco3)C2=O)c(C)n1-c1cccnc1 | 20.6 µM (active) | 
CCCOc1ccc(N)cc1N |  | 4.36

Structure (SMILES) | Potency | max response [%]
COc1ccc2nccc(/C=C/c3ccc(N(C)C)cc3)c2c1 | 23.1 µM (active) | 
COCCN1C(=O)/C(=C/c2ccc(N3CCCC3)cc2C)SC1=S | 2.59 µM (active) | 
O=c1[nH]c2cc(Br)cnc2nc1/C=C(\O)c1ccc(F)cc1 | 13 µM (active) | 
CC1CCN(C(=O)C(C)Sc2nc(-c3ccccc3)cc(C(F)(F)F)n2)CC1 (stereo unspecified) |  | 1.1
COc1cc(/C=C/c2ccnc3ccccc23)ccc1N(C)C | 9.2 µM (active) | 
Cc1cc(C)c(/C=C2\C(=O)Nc3ccccc32)[nH]1 | 16.4 µM (active) | 
O=C(CC1CC2CCC1C2)Nc1nc(-c2ccccn2)cs1 (stereo unspecified) |  | 0.305
Cc1ccc(S(=O)(=O)c2cc3ccccc3oc2=Nc2ccc3c(c2)OCO3)cc1 |  | -1.94
COc1cccc(NC(=O)c2oc3ccc(S(=O)(=O)N4CCC5(CC4)OCCO5)cc3c2C)c1 |  | -28.1
O=C(C[n+]1cccc2cc(Cl)ccc21)c1ccc(I)cc1 | 20.6 µM (active) | 
O=c1c2ccccc2nc(/C=C/c2ccc([N+](=O)[O-])o2)n1CCCO | 3.26 µM (active) | 
CC[N+](C)(C(=O)O)/C(=C\c1ccccc1)c1ccnc2ccccc12 (stereo unspecified) | 20.6 µM (active) | 
N#CC1=C(S)N(c2ccc(F)cc2)C2(CCCCC2)NC1=O |  | 2.73
CC(C)c1ccc(NC(=O)Nc2cnccn2)cc1 |  | -23.5
ClCc1nc2ccccc2n1Cc1ccccc1 | 18.4 µM (active) | 
N#CCSc1ccccc1NC(=O)COc1ccc(-c2nnco2)cc1 | 17.7 µM (active) | 
Cc1cc(-c2ccccc2)nc(N/N=C/c2ccccc2F)n1 |  | -4.11
N#C/C(=C\c1ccc(-c2ccc(C(=O)O)cc2)o1)c1nc2ccccc2[nH]1 |  | 0.542
Cc1ccc(NC(=O)/C=C/c2ccc([N+](=O)[O-])s2)cc1 | 5.17 µM (active) | 
Cc1cc(C)nc(NC(=S)Nc2cccc(Cl)c2Cl)c1 |  | -10.1
Cc1cc(C)nc(Nc2n[nH]c(COc3cccc4ccccc34)n2)n1 |  | -15.5
COc1ccc(OC)c(NC(=O)Cn2c(=O)n(-c3ccc(Cl)cc3)c(=O)c3c(C)c(C)sc32)c1 | 20.6 µM (active) | 
